Sampled rows, rich in hits. Any-hit rate of the full collection: about 2.4%.
Anthrax LT inh: anthrax lethal toxin internalization inhibition. Cells, anthrax lethal toxin internalization, FRET ratio (460/530). Potency, µM (titrated, usually from 40 µM), most hits filed as inhibitors. hit rate 0.67% among 70,000; note: nearly all actives have a fitted effect of over 50% in size
AmpC nodet inh: AmpC beta-lactamase inhibition, detergent-free assay | AmpC nitrocefin hydrolysis, absorbance 480 nm, no detergent | Potency, µM (doses to about 28.7 µM) | P00811 | hit rate 1.8% among 71,000
Target sequence (P00811 whole entry, looked up): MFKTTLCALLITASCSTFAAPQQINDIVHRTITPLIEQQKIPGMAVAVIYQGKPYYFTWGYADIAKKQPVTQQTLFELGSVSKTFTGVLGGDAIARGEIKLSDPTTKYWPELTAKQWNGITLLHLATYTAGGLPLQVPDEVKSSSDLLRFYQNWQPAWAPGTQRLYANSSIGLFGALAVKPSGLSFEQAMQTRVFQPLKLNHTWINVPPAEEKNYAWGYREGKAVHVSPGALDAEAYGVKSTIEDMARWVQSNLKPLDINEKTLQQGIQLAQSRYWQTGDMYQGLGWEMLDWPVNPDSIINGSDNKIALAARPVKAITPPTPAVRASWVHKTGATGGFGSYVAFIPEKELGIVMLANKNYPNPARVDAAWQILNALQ
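Enzyme, pH 7.0 phosphate. Compound titrations were pre-incubated with AmpC for 15 min at room temperature before nitrocefin (stock 800 uM) addition; product formation was recorded at 480 nm every 20 s for 4 min.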
Prx2 Sm inh: Schistosoma mansoni Prx2 inhibition; S. mansoni Prx2 activity coupled to TGR/GSH (TGR is thioredoxin glutathione reductase), NADPH fluorescence loss, qHTS; Potency, µM; hit rate 0.07% among 65,000; AID 448
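Purified S. mansoni TGR and Prx2 in pH 7.4 phosphate buffer with EDTA and Tween-20 were preincubated with compounds for 15 min. Further NADPH/GSH was added, then a 2.5 mM H2O2 aliquot initiated turnover, followed kinetically by NADPH fluorescence.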
AmpC inh det: AmpC beta-lactamase inhibition, detergent assay. P00811. purified AmpC, nitrocefin hydrolysis with detergent. Potency, µM (highest dose often 28.7 µM). hit rate 0.09% among 71,000; active = well fitted curve in the direction sought with a large enough effect; inconclusive = small, poorly fitted or top-dose-only effect
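E. coli AmpC (5.3 nM) in 20 mM phosphate pH 7.0 with 0.01% Triton X-100, preincubated 15 min RT with compound; nitrocefin (2 uL of 800 uM stock) hydrolysis followed by 480 nm absorbance every 20 s over 4 min.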
A number is an active result; i = inactive; ? = inconclusive; nt = no result shown; ! = not confirmed by another sample; [ ] = another dose, or the depositor's remark. Unless noted, calls come from the whole dose curve.

SMILES	Anthrax LT inh	AmpC nodet inh	Prx2 Sm inh	AmpC inh det
Cn1cnc2c(NC3CCCC3)ncnc21	?	i	i	i
O=C(NCc1ccccc1)c1c[nH]c2ccc(S(=O)(=O)Nc3ccc4c(c3)OCCO4)cc2c1=O	i	10µM	i	i
COCCCNC(=O)CC1Oc2ccccc2NC1=O (configuration not stated)	?	i	i	i
COc1ccc(-c2nc(CS(=O)CC(=O)NCC3CCCO3)c(C)o2)cc1 (configuration not stated)	i	4µM[single pt active]	i	i
COc1cccc(C2CC(=O)N3CN(c4ccccc4F)CSC3=C2C#N)c1 (configuration not stated)	?	4µM[single pt active]	i	i
CCOC(=O)CN1C2=NCCN2c2ccccc21	i	i	i	i
Fc1ccc(C2CC(c3ccco3)n3ncnc3N2)cc1 (configuration not stated)	i	4µM[single pt active]	i	i
CCC(C)NC(=O)CS(=O)Cc1nc(-c2cccc(C)c2)oc1C (configuration not stated)	i	4µM[single pt active]	i	i
Cc1ccc(Cn2ccc(NC(=O)c3cc(-c4ccccc4)on3)n2)cc1	i	?	i	i
O=S(=O)(c1ccc2c(c1)OCCO2)N1CCC(c2nc3ccc(Cl)cc3[nH]2)CC1	13µM	i	i	i
O=C(c1cnn2ccccc12)N1CCCc2ccccc21	i	4µM[single pt active]	i	i
COc1cccc(-c2nc(NCc3cccnc3)c3ccccc3n2)c1	i	?	i	13µM
O=C(NCc1ccc2c(c1)OCO2)c1ccc(NS(=O)(=O)c2ccc3c(c2)OCCO3)cc1	i	10µM	i	i
COc1ccc(NC(=O)NCCCN2CCCC2=O)cc1	i	4µM[single pt active]	i	i
Cc1cc(C2(c3cc(C)c(O)cc3C)OS(=O)(=O)c3ccccc32)c(C)cc1O	?	i	nt	i
CCOC(=O)OCC1OC(C#Cc2ccc(C)cc2C)C=CC1OC(=O)OCC (configuration not stated)	i[8 µM]	nt	nt	nt
COc1ccc(NC(=O)Cn2nnc(-c3ccccc3NC(=O)c3ccco3)n2)cc1	i	13µM	i	i
NC(N)=N/N=C\c1ccc(O)c(C(=O)O)c1	i[8 µM]	i[5.75 µM]	i	i[5.75 µM]
COC(=O)c1ccc(-c2nc(-c3ccc(Br)o3)no2)cc1	i	4µM[single pt active]	i	i
CCCCNC(=O)CS(=O)Cc1nc(-c2ccc(C)cc2)oc1C (configuration not stated)	i	4µM[single pt active]	i	i
CC(=O)NCc1ccc(-c2csc(N)n2)s1	10µM	i	i	i
COc1ccc(C)cc1C(=O)CCC(=O)Nc1ccccc1N1CCOCC1	15.8µM	i	i	i
O=C(O)CC1Sc2ccccc2NC1=O (configuration not stated)	i	i	i	i
Cn1c(C(=O)Nc2ccc3c(c2)OCCO3)cc2c(=O)n(C)c3ccccc3c21	?	i	i	i
COC(=O)NC(CC(C)=O)c1cccc(F)c1 (configuration not stated)	i[8 µM]	nt	nt	nt
SMILES	Anthrax LT inh	AmpC nodet inh	Prx2 Sm inh	AmpC inh det
Cc1cc(N)c2ccccc2[n+]1CCCCCCCCCCCCCC[n+]1c(C)cc(N)c2ccccc21	?	i	i	i
O=S(=O)(Nc1ccc2nc(-c3ccc(Br)o3)[nH]c2c1)c1ccccc1	nt	3.2µM	i	i
O=C(c1cccs1)N1CCN(CCc2ccccc2)CC1	i	i	i	i
CCCN1C(=O)c2cc(C(=O)NCCc3cccc(C)c3)ccc2C1O (configuration not stated)	?	4µM[single pt active]	i	i
COc1ccccc1NC(=O)Cn1nnc(-c2ccccc2NC(=O)c2cccs2)n1	i	7.9µM	i	i
COc1ccccc1N1CSC2=C(C#N)C(c3ccc(SC)cc3)CC(=O)N2C1 (configuration not stated)	?	2.5µM	i	i
O=C(Nc1ccc2ccccc2c1)[C@H]1C[C@@H]1[C@H](NP(=O)(c1ccccc1)c1ccccc1)c1ccccc1	?	i	i	i
Cc1ccc2oc(=O)c3cnn(CC(=O)N4CCCc5ccccc54)c3c2c1	i	i	nt	i
COc1cccc(C2CC(c3ccccc3C)n3nc(N)nc3N2)c1 (configuration not stated)	i	4µM[single pt active]	i	i
O=C1CCc2cc(S(=O)(=O)N3CCCC3C(=O)N3CCN(c4ccccc4)CC3)ccc2N1 (configuration not stated)	i	4µM[single pt active]	i	i
Brc1ccc(Oc2cc(Br)c(Br)cc2Br)c(Br)c1	0.794µM	i	nt	i
CC(=O)NCCNc1ncnc2ccc(-c3ccc4c(c3)OCO4)cc12	i	i	i	i
Brc1ccccc1-c1nnc(CSc2nncn2-c2ccccc2)o1	i	i	i	i
CCOc1ccc(-n2c(Cc3cc(=O)[nH]c(=O)[nH]3)nnc2SCc2cccnc2)cc1	i	3.98µM[single pt active]	i	i
CCOC(=O)c1c(NC(=O)c2noc3c2CCCC3)sc(C)c1C	i	i	i	i
COc1ccc(CCN(C)CCCOc2ccc(S(=O)(=O)c3[nH]c4ccccc4c3C(C)C)cc2)cc1OC	?	i	i	i
Cc1cc(C(=O)CSc2nnnn2-c2ccc(O)cc2)c(C)n1Cc1ccc2c(c1)OCO2	?	13µM	i	i
O=C1Nc2ccccc2C2(CCN(CCc3ccc(C(F)(F)F)cc3)CC2)O1	10µM	nt	nt	nt
CC[C@@H]1CN2CCc3cc(OC)c(OC)cc3[C@H]2C[C@@H]1C[C@H]1NCCc2cc(OC)c(OC)cc21	0.02µM	nt	i	nt
COc1cc(OC)c(C(=O)Oc2ccc3c(c2)OCO3)cc1OC	?	i	i	i
Cc1ccc(-c2nnc(SCC(=O)Nc3ccc4c(c3)OCCO4)n2N)cc1	i	i	i	i
CCCN(CCC)CCNC(=O)CS(=O)Cc1nc(-c2ccc(C)cc2)oc1C (configuration not stated)	i	i	i	i
Cc1noc(C)c1S(=O)(=O)N1CCCC(C(=O)N2CCN(C3CCCCC3)CC2)C1 (configuration not stated)	i	4µM[single pt active]	i	i
CC1C(c2ccccc2)N(C)CCC12NC(=O)NC2=O (configuration not stated)	i	i	i	i
COc1ccc2nc(NC(=O)C3CCCN(S(=O)(=O)c4c(C)noc4C)C3)sc2c1 (configuration not stated)	?	4µM[single pt active]	i	i
SMILES	Anthrax LT inh	AmpC nodet inh	Prx2 Sm inh	AmpC inh det
FC(F)(F)c1cc(-c2ccco2)nc(NCc2ccco2)n1	?	i	i	i
COc1ccc(CNc2ccnc(-c3ccccc3CN(C)C)n2)c(OC)c1	i	i	i	i
Cc1ccc(-c2csc(N)n2)s1	?	?	i	i
CN1C(=O)CC(N2CCC(c3nc4ccccc4[nH]3)CC2)C1=O (configuration not stated)	i	3.98µM[single pt active]	i	i
COCC(=O)N1CCC2(CCCN(C(=O)Nc3ccc(OC)cc3)C2)CC1	?	i	i	i
CCOC(=O)CCN1C(=O)[C@H]2[C@H]3[C@H](O)[C@H](O)C/C(=N/NC(=O)OCc4ccc(OC)cc4)[C@H]3CC[C@@H]2C1=O	i[8 µM]	nt	nt	nt
Cc1ccc(Cn2ccc(NC(=O)c3cc(-c4ccc5c(c4)OCO5)on3)n2)cc1	i	10µM	i	i

Screening data: PubChem BioAssay, National Center for Advancing Translational Sciences (NCATS)
